# Laboratory results from PubChem BioAssay (Tox21).
# Records with an inconclusive call do not appear. Where a call stands in place of a potency, no number is given. Calls of active or inactive are those of the source. Calls follow the shape of the dose curve; as a rule, active = well fitted activation curve with a large enough effect; inconclusive = small, poorly fitted or top-dose-only effect; inactive = flat fitted curve, though single readings scatter.
# Assay: qHTS assay to identify small molecule phospholipidosis (PLD) inducers (AID 1259344)
# Conditions: HepG2 phospholipidosis, LipidTOX Red imaging, 24 h; series mostly up to 38.3 µM
# Procedure, shortened: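 Read-out is LipidTOX Red fluorescence (ex 595/em 615) imaged in HepG2 cells after 24 h compound exposure at 37 C, with Hoechst nuclear counterstain (ex 352/em 461) allowing per-cell normalisation.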
row,SMILES,Potency
1,CCOc1cc(CC(=O)N[C@@H](CC(C)C)c2ccccc2N2CCCCC2)ccc1C(=O)O,inactive
2,C[N+](C)(C)CCOP(=O)(O)OP(=O)([O-])OC[C@H]1O[C@@H](n2ccc(N)nc2=O)[C@H](O)[C@@H]1O,inactive
3,CC(C)Cc1ccc([C@H](C)C(=O)O)cc1,inactive
4,NC(=O)[C@H]1O[C@@H](O)[C@H](O)[C@@H](O)[C@@H]1O,inactive
5,CC1CCCCN1CCCOC(=O)c1ccccc1 (stereo not given),inactive
6,CO[C@H]1C[C@H](O[C@H]2[C@H](C)[C@@H](O[C@@H]3O[C@H](C)C[C@H](N(C)C)[C@H]3O)[C@@H](C)C[C@]3(CO3)C(=O)[C@H](C)[C@@H](O)[C@@H](C)[C@@H](C)OC(=O)[C@@H]2C)O[C@@H](C)[C@@H]1O,inactive
7,CC(=O)OCC1=C(C(=O)O)N2C(=O)[C@@H](NC(=O)Cc3ccccc3)[C@H]2SC1,inactive
8,O=C(O)c1cc2cc(Cc3cccnc3)ccc2o1,inactive
9,CC/C=C\C/C=C\C/C=C\C/C=C\C/C=C\CCCC(=O)O,inactive
10,COc1cc2c(c(OC)c1OC)-c1c(cc3c(c1OC)OCO3)C[C@@H](C)[C@](C)(O)C2,inactive
11,CCOc1ccc(NC(=S)Nc2ccc(OCC)cc2)cc1,inactive
12,O=C(O)COc1ccccc1/C=N/NC(=O)c1ccncc1,inactive
13,Nc1nc(NC2CC2)c2ncn([C@@H]3C=C[C@@H](CO)C3)c2n1,inactive
14,CCOc1ccc(S(=O)(=O)O)c2cccnc12,inactive
15,NC(=O)[C@@H]1CCCN1C(=O)[C@H](Cc1cnc[nH]1)NC(=O)[C@@H]1CCC(=O)N1,inactive
